PubChem BioAssay AID1224921 (Broad Institute, 2016)
Hit rate of the full screen: of about 1,400 compounds, about 350 (25%) were called active. Another 2% or so got no clear call; they are omitted. No rule for the calls is given here. These entries were drawn from the full list. Results with a measured potency or affinity are listed apart.

assay: C. difficile growth inhibition, confirmation, 4-point retest (AID 1224921); details: Clostridioides difficile clinical isolate growth, OD600, 24 h, hits give low values; at 30 µM unless noted;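 also: plate controls were DMSO wells for no effect and levofloxacin 16 µg/mL wells for full effect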

SMILES | max activity
O=C(C[C@H]1C[C@@H]2c3cc(NC(=O)C4CCC4)ccc3O[C@@H]2[C@@H](CO)O1)NCc1ccc2c(c1)OCO2 | -8.66% [at 0.5 µM] (inactive)
COc1ccccc1NC(=O)N[C@@H]1CC[C@@H](CC(=O)N2CCC(Cc3ccccc3)CC2)O[C@@H]1CO | -7.56% (inactive)
CCS(=O)(=O)Nc1ccc2c(c1)C(=O)N(C)C[C@@H](OC)[C@H](C)CN(C(C)=O)[C@@H](C)CO2 | -11.1% (inactive)
C[C@@H]1CCCCO[C@H](CN(C)Cc2ccc(C(=O)O)cc2)[C@H](C)CN([C@H](C)CO)C(=O)c2cc(NC(=O)Nc3ccc4c(c3)OCO4)ccc2O1 | -16.4% (inactive)
C[C@@H]1CN([C@@H](C)CO)S(=O)(=O)c2ccc(C3=CCCCC3)cc2O[C@@H]1CN(C)Cc1cccnc1 | 23.6% (inactive)
O=C(Nc1cc(F)ccc1F)N[C@@H]1CC[C@@H](CC(=O)N2CCc3ccccc3C2)O[C@H]1CO | 14.6% (inactive)
CNC[C@@H]1Oc2cc(C#CCOC)ccc2S(=O)(=O)N([C@@H](C)CO)C[C@H]1C | -11.1% [at 8 µM] (inactive)
O=C(N[C@H]1C=C[C@H](CC(=O)N2CCc3ccccc3C2)O[C@H]1CO)C1CC1 | -8.59% (inactive)
C[C@H]1CN([C@@H](C)CO)S(=O)(=O)c2ccc(C#CC3CCCC3)cc2O[C@H]1CN(C)Cc1cccnc1 | 23.6% (inactive)
O=C(C[C@@H]1C[C@@H]2c3cc(NC(=O)C4CCC4)ccc3O[C@@H]2[C@H](CO)O1)NCc1cc(F)ccc1F | 4.63% (inactive)
Cc1ccc(-c2ccc3c(c2)O[C@@H](CN(C)Cc2ccncc2)[C@@H](C)CN([C@H](C)CO)S3(=O)=O)cc1 | -8.83% [at 8 µM] (inactive)
C[C@H](CO)N1C[C@H](C)[C@H](CN(C)Cc2ccncc2)Oc2cc(C3=CCCCC3)ccc2S1(=O)=O | 33% (inactive)
C[C@H]1CN([C@@H](C)CO)C(=O)c2ccccc2-c2ccccc2CO[C@H]1CN(C)Cc1cccc(O)c1 | 7.55% (inactive)
C[C@H]1CN([C@@H](C)CO)C(=O)c2ccccc2-c2ccccc2CO[C@H]1CN(C)C(=O)CCN(C)C | -12.8% [at 35 µM] (inactive)
C/C=C/c1ccc2c(c1)O[C@H](CN(C)C(=O)Nc1ccc(C(F)(F)F)cc1)[C@@H](C)CN([C@@H](C)CO)S2(=O)=O | 32.5% [at 8 µM] (inactive)
C[C@H]1CN([C@@H](C)CO)C(=O)c2cc(Br)cnc2O[C@@H]1CN(C)C(=O)c1ccccc1 | -20% [at 8 µM] (inactive)
COc1ccc(NC(=O)Nc2cccc3c2O[C@@H](CN(C)C(=O)NC2CCCCC2)[C@H](C)CN([C@@H](C)CO)C3=O)cc1 | 10.1% (inactive)
C[C@@H]1CN([C@@H](C)CO)S(=O)(=O)c2ccc(C#Cc3ccccc3F)cc2O[C@H]1CN(C)CC1CCOCC1 | 35.2% (inactive)
COc1ccccc1C#Cc1ccc2c(c1)O[C@@H](CN(C)Cc1cccnc1)[C@@H](C)CN([C@@H](C)CO)S2(=O)=O | 24.6% (inactive)
CC(C)NC(=O)N(C)C[C@H]1OCc2ccccc2-c2ccccc2C(=O)N([C@@H](C)CO)C[C@H]1C | -14.3% (inactive)

SMILES | max activity
COc1cccc(C(=O)Nc2ccc3c(c2)OC[C@@H](C)N(C(=O)C2CCCC2)C[C@H](C)[C@@H](OC)CN(C)C3=O)c1 | -18.8% [at 8 µM] (inactive)
CC(C)CC#Cc1ccc2c(c1)O[C@H](CN(C)Cc1ccncc1)[C@@H](C)CN([C@@H](C)CO)S2(=O)=O | 23.1% (inactive)
C[C@H](CO)N1C[C@H](C)[C@H](CN(C)Cc2ccc3c(c2)OCO3)Oc2ncc(-c3cccc(F)c3)cc2C1=O | -9.89% [at 8 µM] (inactive)
N#C[C@H]1[C@H](c2ccc(-c3cccc(F)c3)cc2)[C@@H](CO)N1C(=O)NC1CCCC1 | 28.5% (inactive)
CCCC(=O)Nc1ccc2c(c1)C(=O)N(C)C[C@@H](OC)[C@@H](C)CN(Cc1ccccc1)[C@H](C)CO2 | 9.23% (inactive)
C[C@H]1CN([C@@H](C)CO)S(=O)(=O)c2ccc(C3=CCCCC3)cc2O[C@H]1CN(C)C(=O)c1ccncc1 | 14.4% (inactive)
N#C[C@H]1[C@@H](c2ccc(C#Cc3ccccc3F)cc2)[C@@H](CO)N1C(=O)C1CCCCC1 | -9.56% (inactive)
C[C@@H]1CN([C@@H](C)CO)C(=O)Cc2cc(NC(=O)C3CC3)ccc2O[C@@H]1CN(C)Cc1ccc(-c2ccccc2)cc1 | 49.5% (inactive)
O=C(C[C@@H]1CC[C@H]2[C@@H](COC[C@@H](O)CN2Cc2ccc(Cl)cc2)O1)NCc1ccccc1Cl | -28.7% [at 1.95 µM] (inactive)
O=C(C[C@H]1CC[C@@H]2[C@H](COC[C@H](O)CN2Cc2ccc(Cl)cc2)O1)NCc1ccccc1Cl | 32% [at 8 µM] (inactive)
COc1cccc(NC(=O)N[C@H]2CC[C@H](CC(=O)N3CCCCC3)O[C@@H]2CO)c1 | 17.5% (inactive)
C[C@@H]1CN([C@@H](C)CO)S(=O)(=O)c2ccc(C3=CCCCC3)cc2O[C@H]1CN(C)Cc1cccnc1 | 15.4% (inactive)
CNC[C@H]1Oc2cc(C#CCC3CCCC3)ccc2S(=O)(=O)N([C@@H](C)CO)C[C@@H]1C | 29.2% [at 8 µM] (inactive)
CO[C@@H]1CN(C)C(=O)c2cc(NC(=O)Nc3cccc(F)c3)ccc2OC[C@@H](C)N(C)C[C@H]1C | -12.5% (inactive)
O=C(Nc1ccc(F)cc1)Nc1ccc2c(c1)[C@@H]1C[C@H](CC(=O)N3CCCCC3)O[C@@H](CO)[C@@H]1O2 | -6.91% (inactive)
CC(C)C#Cc1ccc2c(c1)O[C@@H](CN(C)Cc1ccncc1)[C@H](C)CN([C@H](C)CO)S2(=O)=O | 6.91% [at 1.95 µM] (inactive)
COc1cccc(NC(=O)N[C@H]2C=C[C@@H](CC(=O)NCc3ccncn3)O[C@H]2CO)c1 | -10.2% [at 1.95 µM] (inactive)
C[C@H]1CN([C@@H](C)CO)S(=O)(=O)c2ccc(C3=CCCC3)cc2O[C@@H]1CN(C)Cc1ccncc1 | -16.8% [at 1.95 µM] (inactive)
CCCN1C[C@H](C)[C@H](OC)CN(C)C(=O)c2ccc(NC(=O)c3ccc(F)cc3)cc2OC[C@@H]1C | -9.18% (inactive)
COc1cccc(-c2ccc3c(c2)O[C@@H](CN(C)Cc2ccncc2)[C@H](C)CN([C@H](C)CO)S3(=O)=O)c1 | 19.2% (inactive)

SMILES | max activity
CO[C@H]1CN(C)C(=O)c2cc(NC(=O)c3ccc(-c4ccccc4)cc3)ccc2OC[C@H](C)NC[C@H]1C | 27.6% [at 8 µM] (inactive)
O=C(Cc1ccccc1)N[C@@H]1CC[C@@H](CC(=O)N2CCOCC2)O[C@H]1CO | -16.6% [at 8 µM] (inactive)
O=C(Cc1ccccc1)N[C@H]1CC[C@@H](CC(=O)N2CCOCC2)O[C@@H]1CO | -8.53% [at 8 µM] (inactive)
CO[C@@H]1CN(C)C(=O)c2cc(NC(=O)Nc3ccccc3F)ccc2OC[C@@H](C)N(CCC(F)(F)F)C[C@H]1C | 10.2% (inactive)
CC(C)C(=O)Nc1ccc2c(c1)C(=O)N(C)[C@H]1CC[C@@H](CC(=O)NCc3ccccc3F)O[C@@H]1CO2 | -12.2% [at 8 µM] (inactive)
CNC[C@@H]1Oc2ncc(-c3ccc(OC)cc3)cc2C(=O)N([C@H](C)CO)C[C@H]1C | 28.1% (inactive)
CO[C@@H]1CN(C)C(=O)c2ccc(NC(=O)c3ccccc3F)cc2OC[C@@H](C)N(CC2CC2)C[C@H]1C | -10.7% [at 1.95 µM] (inactive)
CCCC(=O)Nc1ccc2c(c1)C(=O)N(C)C[C@H](OC)[C@@H](C)CN(Cc1ccccc1)[C@@H](C)CO2 | 22.4% (inactive)
C[C@H]1CN([C@@H](C)CO)C(=O)c2cc(C3=CCCCC3)cnc2O[C@@H]1CN(C)C(=O)c1cccc(F)c1 | 21.2% (inactive)
CC(=O)N(C)C[C@H]1Oc2ncc(-c3ccc(C(=O)N(C)C)cc3)cc2C(=O)N([C@@H](C)CO)C[C@H]1C | -3.53% [at 1.95 µM] (inactive)
O=C(Cc1ccccc1)N[C@H]1CC[C@H](CC(=O)N2CCOCC2)O[C@@H]1CO | -10.8% (inactive)
O=C(Cc1ccccc1)N[C@@H]1CC[C@H](CC(=O)N2CCOCC2)O[C@H]1CO | -12.9% (inactive)
CCC(=O)N(C)C[C@H]1Oc2ncc(-c3ccc(C(=O)N(C)C)cc3)cc2C(=O)N([C@H](C)CO)C[C@@H]1C | 21.8% [at 8 µM] (inactive)
COCC(=O)Nc1ccc2c(c1)OC[C@@H](C)N(C(=O)c1ccccc1F)C[C@H](C)[C@@H](OC)CN(C)C2=O | -10.4% [at 35 µM] (inactive)
Cc1ccccc1-c1ccc2c(c1)O[C@H](CN(C)Cc1ccncc1)[C@@H](C)CN([C@@H](C)CO)S2(=O)=O | 7.76% (inactive)
C[C@H]1CN([C@@H](C)CO)S(=O)(=O)c2ccc(C#CC3CCCCC3)cc2O[C@@H]1CN(C)Cc1cccnc1 | 26.3% [at 1.95 µM] (inactive)
C/C=C/c1cnc2c(c1)C(=O)N([C@@H](C)CO)C[C@H](C)[C@@H](CN(C)Cc1ccc(F)cc1)O2 | -8.42% [at 8 µM] (inactive)
CC(C)CC#Cc1ccc2c(c1)O[C@@H](CN(C)C(=O)C1CCCCC1)[C@@H](C)CN([C@@H](C)CO)S2(=O)=O | 27.1% (inactive)
O=C(Nc1ccc2c(c1)[C@H]1C[C@@H](CC(=O)N3CCc4ccccc4C3)O[C@@H](CO)[C@H]1O2)c1ccc2c(c1)OCO2 | -27.9% [at 8 µM] (inactive)
CCCC#Cc1ccc2c(c1)O[C@@H](CN(C)Cc1cccnc1)[C@@H](C)CN([C@H](C)CO)S2(=O)=O | 35.5% (inactive)
